# Source: PubChem BioAssay (NCATS)
# Records with an inconclusive call do not appear. Calls of active or inactive are those of the source. Calls come from the whole dose curve; as a rule, active = well fitted cell-killing curve with a large enough effect; inconclusive = small, poorly fitted or top-dose-only effect, or effect the other way; inactive = no such curve, though single readings can be large or run the other way.
# Experiment: Quantitative High-Throughput drug screen in 47 multiple myeloma cell lines against the NCATS MIPE library collection: KMS34_JCRB cell viability assay (AID 1918985); note: nearly all actives have a fitted effect of over 40% in size
# Conditions: KMS34 myeloma viability, CellTiter-Glo ATP luminescence, 48 h; series mostly up to 45.8 µM
# Procedure, shortened: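 500 cells/well; MIPE 4.0 drugs pin-transferred; 48 h, 37C, 5% CO2. CellTiter-Glo, 5 min RT, luminescence. Controls: DMSO 100%, media 0%.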
# Potency is the fitted concentration of half-maximal effect.
row,SMILES,Potency
1,CCc1ccc(C(=O)Nc2cc(CN3CCN(C)CC3)cc(C(F)(F)F)c2)cc1C#Cc1cnc2ccnn2c1,10500 nM (active)
2,C=CC[C@@H]1C=C(C)C[C@H](C)C[C@H](OC)[C@H]2O[C@@](O)(C(=O)C(=O)N3CCCC[C@H]3C(=O)O[C@H](C(C)=C[C@@H]3CC[C@H](O)[C@H](OC)C3)[C@@H](C)[C@@H](O)CC1=O)[C@@H](C)C[C@@H]2OC,1480 nM (active)
3,CO[C@@H]1[C@@H](O)[C@H](O)[C@@H](n2c3c(Cl)cccc3c3c4c(c5c6cccc(Cl)c6[nH]c5c32)C(=O)NC4=O)O[C@@H]1CO,1320 nM (active)
4,Cc1cc(O)c2c(c1)C(=O)c1cccc(O)c1C2=O,inactive
5,C[C@H](NC(=O)C(C#N)=Cc1cccc(Br)n1)c1ccccc1,7430 nM (active)
6,Cn1cnc(=N)c2[nH]cnc21,132 nM (active)
7,CC(C)N1[N]C(=C2C=c3cc(O)ccc3=N2)c2c(N)ncnc21,296 nM (active)
8,COc1cccc2c1C(=O)c1c(O)c3c(c(O)c1C2=O)C[C@@](O)(C(=O)CO)C[C@@H]3O[C@H]1C[C@H](N)[C@@H](O)[C@H](C)O1,743 nM (active)
9,COc1cc(C=CC(=O)CC(=O)C=Cc2ccc(O)c(OC)c2)ccc1O,6790 nM (active)
10,CCC[C@H]1C[C@H](C(=O)N[C@@H]([C@@H]2O[C@@H](SC)[C@@H](O)[C@@H](O)[C@@H]2O)[C@H](C)Cl)N(C)C1,inactive
11,C=CC(=O)Nc1ccc2ncnc(Nc3ccc(OCc4cccc(F)c4)c(Cl)c3)c2c1,332 nM (active)
